In PubChem BioAssay (Tox21):
Inconclusive results are not listed. A call without a number means that no potency is given here. Calls of active or inactive are those of the source. Calls come from the whole dose curve; as a rule, active = well fitted inhibition curve with a large enough effect in the repeat runs; inconclusive = weak or mixed curves; inactive = no such curve, though single readings can be large or run the other way.

biological target: Cytochrome P450 2C9 (Homo sapiens) (UniProt P11712); experiment: Cytochrome P450 Family 2 Subfamily C Member 9 (CYP2C9) small molecule antagonists: luciferase reporter qHTS assay (AID 1671198); details: P450-Glo CYP2C9 enzyme assay, luciferin luminescence; series mostly up to 115 µM; note: nearly all actives have a fitted effect of over 50% in size
Sequence (P11712 whole entry, looked up): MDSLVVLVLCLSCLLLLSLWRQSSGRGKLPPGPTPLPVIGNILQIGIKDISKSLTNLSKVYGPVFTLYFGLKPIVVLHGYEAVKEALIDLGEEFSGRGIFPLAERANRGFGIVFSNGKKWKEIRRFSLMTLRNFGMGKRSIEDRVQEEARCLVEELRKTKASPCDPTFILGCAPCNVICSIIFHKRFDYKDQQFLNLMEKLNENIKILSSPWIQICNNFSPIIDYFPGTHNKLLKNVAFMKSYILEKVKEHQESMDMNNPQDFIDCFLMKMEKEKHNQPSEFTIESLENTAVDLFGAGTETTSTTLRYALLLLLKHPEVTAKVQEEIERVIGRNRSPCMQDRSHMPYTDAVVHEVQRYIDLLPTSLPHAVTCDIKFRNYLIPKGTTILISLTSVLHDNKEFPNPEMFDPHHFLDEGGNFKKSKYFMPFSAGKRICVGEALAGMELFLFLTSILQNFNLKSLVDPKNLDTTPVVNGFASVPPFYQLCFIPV
Excerpt: U.S. Tox21 Program National Center for Advancing Translational Sciences [NCATS] U.S. Environmental Protection Agency [EPA] National Institutes of Environmental Health Sciences [NIEHS] National Toxicology Program [NTP] U.S. Food and Drug Administration [FDA] Tox21 Assay Overview: Cytochrome P450 (CYP) enzymes are membrane-bound hemeproteins that play a key role in metabolism of drugs and xenobiotics. Evaluation of the effect of chemicals on CYP isozymes is useful to minimize the adverse drug reactions and toxicities in drug development process. Tox21 chemicals were tested for their effect on CYP enzyme activities by using P450-Glo (TM) screening systems (Promega Corporation, Madison, WI). These systems provide a luminescent method containing proluciferin substrates and are converted to luciferin products by CYP isozymes. The luciferin products formed are detected with a luciferin detection reagent, and the amount of light produced is proportional to CYP activity. P450-Glo (TM) CYP2C9 screening system (Catalog. No. V9790) was used to detect the compounds that interfere in CYP2C9 activity.
Tox21 Assay Protocol Summary: Two ul of enzyme-substrate mix was dispensed into medium binding white/solid 1536-well plates (Greiner Bio-One North America Inc., Monroe, NC) using a BioRaptr Flying Reagent Dispenser (FRD, Beckman Coulter, Brea, CA). […] The assay plates were incubated at room temperature for 10 min. Then 2 ul of NADPH regeneration solution was added to each well of the assay plates using an FRD and incubated at 37C for 1 h. The reaction was stopped by adding 4 ul of detection reagent using an FRD and after 20 min incubation at room temperature the luminescence signal was measured using a ViewLux plate reader (Perkin Elmer, Shelton, CT). Data were expressed as relative luminescence units.
Potency is the fitted concentration of half-maximal effect.

**Q.** With CC(C)CCCCCOC(=O)CCCCC(=O)OCCCCCC(C)C as the molecule, how does the Potency read?
**A.** 63.3 µM (active)

**Q.** Which Potency does the source give for CCCCCCCCCCCC[N+](C)(C)CC(=O)[O-] here?
**A.** inactive

**Q.** For Nc1ccc(Cl)cc1[N+](=O)[O-], which Potency is on record?
**A.** inactive

**Q.** For CC1C2CC(CC2C2CCCC(O)C2)C1(C)C (stereo not given), which Potency is on record?
**A.** 35.6 µM (active)

**Q.** CC1CC(=O)NN=C1c1ccc(NCC(C)(C)NCC(O)COc2cc(Cl)ccc2C#N)cc1 (stereo not given) was tested. Which Potency did it give?
**A.** 12.3 µM (active)

**Q.** How did the Potency turn out when CCOC(=O)N1CCC(n2c(=O)[nH]c3cc(Cl)ccc32)CC1 was run?
**A.** 9.77 µM (active)

**Q.** Cc1cnc(C)c(C)n1 was tested. Which Potency did it give?
**A.** inactive

**Q.** How did the Potency turn out when CCC(C)(O)CCC=C(C)C (stereo not given) was run?
**A.** inactive

**Q.** CC(C)(C)CC(C)(C)c1ccc(OCCO)cc1 was tested. Which Potency did it give?
**A.** 31.5 µM (active)

**Q.** Which Potency does the source give for CN1Cc2cc(C(=O)N3CCC(C4CCNCC4)CC3)ccc2N[C@@H](CC(=O)O)C1=O here?
**A.** inactive

**Q.** With O=S1OCCO1 as the molecule, how does the Potency read?
**A.** inactive

**Q.** For CCCOC(=O)c1ccc(C(=O)OCCC)nc1, which Potency is on record?
**A.** 7.1 µM (active)

**Q.** How did the Potency turn out when OCCSc1ccccc1 was run?
**A.** inactive

**Q.** For CC(=O)OCC(=O)[C@H]1CC[C@H]2[C@@H]3CCC4=CC(=O)CC[C@]4(C)[C@H]3CC[C@]12C, which Potency is on record?
**A.** 7.76 µM (active)

**Q.** How did the Potency turn out when CN1C(=O)CC(C)(c2ccccc2)C1=O (stereo not given) was run?
**A.** inactive

**Q.** Which Potency does the source give for CCCCCCCC/C=C\CCCCCCCC(=O)OC(CO)CO here?
**A.** 20 µM (active)

**Q.** With O=C(CCCN1CCC(O)(c2ccc(Br)cc2)CC1)c1ccc(F)cc1 as the molecule, how does the Potency read?
**A.** inactive

**Q.** With CCC(C(=O)OCCN(CC)CC)c1ccccc1 (stereo not given) as the molecule, how does the Potency read?
**A.** inactive

**Q.** For C/C=C(\C)C(=O)OCCC(C)CCC=C(C)C (stereo not given), which Potency is on record?
**A.** 39.9 µM (active)

**Q.** CCOC(=O)c1ccccc1OC was tested. Which Potency did it give?
**A.** inactive

**Q.** With Cn1c(=O)c2c(ncn2CC(=O)O)n(C)c1=O as the molecule, how does the Potency read?
**A.** inactive

**Q.** How did the Potency turn out when CCc1nn(CCCN2CCN(c3cccc(Cl)c3)CC2)c(=O)n1CCOc1ccccc1 was run?
**A.** inactive

**Q.** Which Potency does the source give for O=Cc1c(Cl)cccc1Cl here?
**A.** inactive

**Q.** COCCOC(=O)C1=C(C)NC(C)=C(C(=O)OC/C=C/c2ccccc2)C1c1cccc([N+](=O)[O-])c1 (stereo not given) was tested. Which Potency did it give?
**A.** 0.195 µM (active)

**Q.** CCn1cc(C(=O)O)c(=O)c2cc(F)c(N3CCNCC3)nc21 was tested. Which Potency did it give?
**A.** inactive

**Q.** For N#C/C(=C1\SCC(c2ccccc2Cl)S1)n1ccnc1 (stereo not given), which Potency is on record?
**A.** 2.45 µM (active)

**Q.** With COc1ccccc1N=Nc1c(S(=O)(=O)O)cc2cc(S(=O)(=O)O)cc(NC(C)=O)c2c1O as the molecule, how does the Potency read?
**A.** 33.5 µM (active)

**Q.** How did the Potency turn out when CCN(CC)CCNC(=O)c1ccc(NC(C)=O)cc1 was run?
**A.** inactive

**Q.** How did the Potency turn out when COc1cc2c(cc1OC)-c1cc(=Nc3c(C)cc(C)cc3C)n(C)c(=O)n1CC2 was run?
**A.** 1.1 µM (active)

**Q.** CCCCCC=CCC=CCCCCCCCC(=O)OCC was tested. Which Potency did it give?
**A.** 15.5 µM (active)

**Q.** For COc1ccc(C(=O)c2cccc(O)c2)c(OC)c1, which Potency is on record?
**A.** inactive

**Q.** CCCCN(CCCC)CCCOC(=O)c1ccc(N)cc1 was tested. Which Potency did it give?
**A.** inactive

**Q.** How did the Potency turn out when CC(=O)Oc1ccc(C(=C2CCCCC2)c2ccc(OC(C)=O)cc2)cc1 was run?
**A.** 9.77 µM (active)

**Q.** For O=C1NCCN1, which Potency is on record?
**A.** inactive

**Q.** With CC(C)CCCC(=O)O as the molecule, how does the Potency read?
**A.** inactive

**Q.** For C=CC(=O)NCOCC(C)C, which Potency is on record?
**A.** inactive

**Q.** CCC(=O)Oc1ccc(/C(CC)=C(\CC)c2ccc(OC(=O)CC)cc2)cc1 was tested. Which Potency did it give?
**A.** inactive

**Q.** Which Potency does the source give for CCn1nc(C)c2c1C(=O)NCC(c1ccc(O)cc1)=N2 here?
**A.** 44.8 µM (active)

**Q.** With CC(CCO)CCc1ccccc1 (stereo not given) as the molecule, how does the Potency read?
**A.** 35.6 µM (active)

**Q.** How did the activity change, negative = inhibition turn out when C=CCCCCCCCCCCCCCCCC was run?
**A.** 3.76% [at 10.5 µM] (inactive)
